Data on 30 molecules can be found in PubChem BioAssay (NCATS).

Inconclusive results are not listed. A number with no mark means an inactive call. Active and inactive are the calls of the source. Calls follow the shape of the full dose curve.
Potency is read from the fitted curve at half-maximal effect.

The nature of this assay: Confirmatory qHTS for activators (rescue) of SARS-CoV-2 Cytopathic Effect (CPE) (AID 1508606). Also: nearly all actives have a fitted effect of over 70% in size. As to CPE rescue (activation): 0% is about no effect. To be noted: Vero E6 SARS-CoV-2 CPE rescue, viability luminescence; series mostly up to 20 µM; CPE rescue (activation): at the top concentration.
Take `CC(=O)O/N=C1\C(=O)N(Cc2cc(Cl)ccc2Cl)c2ccc(Cl)cc21`: the Potency is 7.94 µM (active).

With `Cn1c(NC[C@@H](N)Cc2ccccc2)nc(-c2ccncc2)c(-c2ccc3ccccc3c2)c1=O`, the Potency was 6.31 µM (active).

Turning to `c1ccc(-c2cc(CCC3CCNCC3)c3ccccc3n2)cc1`, the “CPE rescue (activation)” value was -9.44%.

Regarding `CC(=O)O[C@@H]1C[C@H](O)[C@@]23CO[C@H](O)[C@]1(C)C2C[C@@H](O)[C@]1(C)C3C(=O)[C@H](OC(C)=O)[C@@]2(C)[C@H](c3ccoc3)C[C@H]3O[C@]321` (stereo not given in full), the Potency was 1.06 µM (active).

Regarding `Nc1nc2c(c(N3CC[C@@H](N)C3)n1)CCCc1ccccc1-2`, the Potency was 10 µM (active).

As for `O=C(O)c1ccc(CCCc2ccc(OCCc3ccc(F)cc3)cc2)o1`, the “CPE rescue (activation)” value is 38%.

`Cc1nc(Nc2cnn(C3CCNCC3)c2)nc2c1N(C)C(=O)c1cc3ccccc3cc1N2C`: the Potency is 10 µM (active).

Regarding `OC1CCC(Oc2cccc3cnc(Nc4ccc5nc[nH]c5c4)nc23)CC1` (stereo not given), the Potency was 4.47 µM (active).

Consider `COc1cc(N2CCN(C)CC2)ccc1Nc1nccc(-c2cn(C)c3cnccc23)n1`, for which the Potency was 8.91 µM (active).

Regarding `Cc1nc2ccc(-n3ncc(C(=O)c4cc5ccccc5[nH]4)c3N)cc2[nH]1`, the “CPE rescue (activation)” value is 19.3%.

For `C[C@@H]1C[C@H](N)C[C@H](c2ccncc2NC(=O)c2ccc(F)c(-c3c(F)cccc3F)n2)C1`, the Potency is 8.91 µM (active).

`C/C=C(\C)C(=O)O[C@H]1C=C(CO)C(=O)[C@H](OC(C)=O)[C@H]1C(C)C`: the “CPE rescue (activation)” value is 24.3% [at 13.4 µM].

For `C[C@H]1CC[C@@]2(OC1)O[C@H]1CC3[C@@H]4CC[C@@H]5C[C@@H](O[C@@H]6O[C@H](CO)[C@@H](O[C@@H]7O[C@@H](C)[C@H](O)[C@@H](O)[C@H]7O)[C@H](O)[C@H]6O[C@@H]6O[C@H](CO)[C@@H](O)[C@H](O)[C@H]6O)CC[C@]5(C)C4CC[C@]3(C)[C@H]1[C@@H]2C` (stereo not given in full), the “CPE rescue (activation)” value was -13.7% [at 6.64 µM].

`COc1ccc(CNC(=O)Nc2ncc([N+](=O)[O-])s2)cc1`: the Potency was 7.94 µM (active).

As to `COc1cc2ncnc(Sc3nnc(C)s3)c2cc1OC`, the Potency is 3.98 µM (active).

Consider `COc1ccc(S(=O)(=O)N(CCO)c2ccccc2CN(C)C/C=C/c2ccc(Cl)cc2)cc1`, for which the Potency was 10 µM (active).

Consider `CN(C)C(=O)NC1(c2ccccc2)CCN(CCC[C@]2(c3ccc(Cl)c(Cl)c3)CCCN(C(=O)c3ccccc3)C2)CC1`, for which the “CPE rescue (activation)” value was -11.4%.

On to `CC1(C)CCC(C)(C)c2cc(C#Cc3ccc(C(=O)O)cc3)ccc21`, for which the “CPE rescue (activation)” value is 13.3%.

Take `Cc1cc(CN)cc(C)c1NC(=O)c1ccc(-c2cc(Cl)ccc2Cl)o1`: the Potency is 7.94 µM (active).

As to `COCCN1CCN(Cc2ccc(-c3n[nH]c4c3C(=O)c3c(NC(=O)NN5CCOCC5)cccc3-4)cc2)CC1`, the Potency was 2.82 µM (active).

As for `CC(C)C[C@H](NC(=O)[C@H](Cc1ccccc1)NC(=O)OCc1ccccc1)C(=O)C=O`, the Potency is 8.91 µM (active).

Take `O=C(O)/C=C/c1ccc(-c2ccc(O)c(C34CC5CC(CC(C5)C3)C4)c2)cc1`: the “CPE rescue (activation)” value was -8.95%.

Turning to `O=S(=O)(c1cccc2ccccc12)n1ccc2ccc(N3CCN4CCCC4C3)cc21` (stereo not given), the Potency was 11.2 µM (active).

As to `COc1ccc2cc(-c3cc(-c4cc(Cl)cc(Cl)c4)nn3C(C)c3ccc(C(=O)NCCC(=O)O)cc3)ccc2c1` (stereo not given), the “CPE rescue (activation)” value was 3.92%.

Consider `Cc1cc(C)cc(-c2cnc3cc(Cl)c(-c4cccc(O)c4)cc3c2OCCCN)c1`, for which the “CPE rescue (activation)” value is -12.7%.

On to `C(=N\Nc1nc(Nc2ccccc2)nc(N2CCOCC2)n1)/c1c[nH]c2ccccc12`, for which the Potency was 0.0898 µM (active).

For `CC(C)c1ccc(NC(=O)C(c2ccccc2)N(C)C(=O)Cc2c[nH]c3ccccc23)cc1` (stereo not given), the Potency was 3.55 µM (active).

Regarding `O=S(=O)(NCC1CC1)c1ccc(Nc2nccc(N3CCCc4cc(O)ccc43)n2)cc1`, the Potency is 0.794 µM (active).

As for `CN(CCCNC(=O)c1ccc2nc3c(c(Cl)c2c1)CCCC3)Cc1ccccc1`, the Potency is 7.08 µM (active).

For the molecule `CC(C)(O)CNc1ncc(-c2ccnc(Nc3ccncc3)n2)c(CC2CC2)n1`, the Potency was 1.12 µM (active).
